# Screening results from PubChem.
# An excerpt weighted towards active compounds, which were near 3.1% of everything screened.
# GSIS activator – GLuc luminescence reporter in INS-1E cells, primary screen for activators of glucose-dependent secretion of insulin; INS-1E GLuc reporter insulin secretion, 2-3 h; activation, % at 16.6 µM; actives 0.61% (n = 370,000); AID 743287, 2014;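 active means lowest replicate activation of at least 40%, so every replicate reaches that level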;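 further: 0% = median of neutral control wells and 100% = median of IBMX positive control wells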
# DENV2 CPE rescue – inhibitors of DENV2 cytopathic effect, primary screen, cell-based, plate reader, single concentration; actives 1.7% (n = 350,000); CPE inhibition, % at 9.99 µM; DENV2-infected cells, cytopathic effect rescue; in the data active means CPE inhibition above about 20%, passing the limit was not always enough; inconclusive means no clear call, values can overlap the other calls; tested in BHK-21 cells;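 further: 0% = median of neutral control wells and 100% = median of positive control wells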
# dFosB activator – activators of delta FosB homodimer, primary screen, biochemical, fluorescence polarization, TAMRA-CDK5 oligo, single point; Protein FosB (Mus musculus), P13346; purified delta FosB; percent of positive-control signal above neutral wells; activation, % at 25 µM; actives 0.99% (n = 340,000); AID 493131, 2011;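 active means mean activation above about 17%, with every replicate also reaching it, limit read from the data, passing the limit was not always enough; inconclusive means only one of the two conditions met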
# Target sequence (P13346 whole entry, looked up): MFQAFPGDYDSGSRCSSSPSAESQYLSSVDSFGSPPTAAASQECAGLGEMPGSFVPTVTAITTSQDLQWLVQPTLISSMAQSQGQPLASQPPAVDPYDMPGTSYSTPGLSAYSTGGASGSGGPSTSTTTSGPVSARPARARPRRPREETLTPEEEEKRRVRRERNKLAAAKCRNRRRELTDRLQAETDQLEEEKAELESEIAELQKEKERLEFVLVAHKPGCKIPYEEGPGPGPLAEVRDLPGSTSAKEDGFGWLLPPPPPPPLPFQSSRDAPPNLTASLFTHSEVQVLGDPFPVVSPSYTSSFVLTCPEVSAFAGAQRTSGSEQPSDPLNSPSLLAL
# MLL AF4-AF9 inh – inhibitors of AF4 peptide binding to AF9, primary screen, biochemical, AlphaScreen, biotin-AF4 peptide, FLAG-AF9, single point. inhibition, % at 10 µM. actives 0.47% (n = 350,000). AID 651704, 2012;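 active means every replicate reaching a set inhibition limit, whatever the replicate mean, cut at about 25% in these data; inconclusive means mean inhibition reaches that limit but some replicates miss it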;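 further: 0% = plate neutral control median and 100% = total signal loss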
# RAD52 anneal inh – RAD52 DNA annealing inhibitors, primary screen, biochemical, FRET, single point, set 2. DNA repair protein RAD52 homolog (Homo sapiens), P43351. inhibition, % at 18.7 µM. actives 0.46% (n = 360,000). recombinant RAD52 DNA annealing, FRET fluorescence;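 active means every replicate showing at least 50% inhibition; inconclusive means mean inhibition at least 50% but not in every replicate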
# RAD54 branch – inhibitors of human RAD54 branch migration, primary screen, biochemical, fluorescence, single point; actives 0.14% (n = 360,000); RAD54 Holliday junction branch migration, FAM/BHQ fluorescence; AID 602329, 2012; DNA repair and recombination protein RAD54-like (Homo sapiens), Q92698; inhibition, % at 10.4 µM;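 active means mean normalized replicate activity at least 40 and at least half of replicates scoring 40 or more; inconclusive means only one of the two criteria met; inactive means mean below 40 and under half of replicates reaching 40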;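 further: 0% = median of neutral control wells and 100% = median of positive control wells; inhibitors cause a drop in the FAM fluorescence signal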
# Starred values were filed as active, the others as inactive; ? = inconclusive; . = no result shown.
SMILES,GSIS activator,DENV2 CPE rescue,dFosB activator,MLL AF4-AF9 inh,RAD52 anneal inh,RAD54 branch
Cc1cccc(C)c1-n1nnnc1C1(C)CCC(=O)N1Cc1cccs1 (stereo not drawn),53*,57*,.,-1,1,.
C[C@H](CO)N1C[C@H](C)[C@H](CN(C)S(C)(=O)=O)Oc2ccc(NC(=O)Nc3ccccc3)cc2C1=O,5,-1,.,-4,-8,4
O=C(Nc1ccc(F)cc1)N1C[C@@H]2[C@H](c3ccccc31)[C@H](CO)N2C(=O)c1ccccc1F,-6,0,.,0,-3,6
C[C@H]1CCCCO[C@@H](CN(C)C(=O)Nc2ccccc2)[C@@H](C)CN([C@@H](C)CO)C(=O)c2cc(NS(=O)(=O)c3cn(C)cn3)ccc2O1,8,-4,.,-1,-1,-4
C[C@@H]1CCCCO[C@@H](CN(C)CC2CCCCC2)[C@H](C)CN([C@@H](C)CO)C(=O)c2cc(NS(=O)(=O)c3ccc(Cl)cc3)ccc2O1,-10,-24,.,.,.,-2
Cc1nnc(N2C(=O)C(O)=C(C(=O)c3ccco3)C2c2cccc([N+](=O)[O-])c2)s1 (stereo not drawn),48*,-7,1,1,-7,6
Cc1ccc(CNC(=O)CSc2nc3ccccc3[nH]2)cc1,2,-2,-2,-3,-16,-7
COc1ccc(NC(=O)N(C)C[C@H]2Oc3ccc(NS(=O)(=O)c4ccc(F)cc4)cc3CC(=O)N([C@@H](C)CO)C[C@@H]2C)cc1,0,9,.,0,2,.
Nc1ccc2ccccc2c1N=Nc1ccccc1,.,?,1,36*,0,-9
CCCNC(=O)Nc1ccc2c(c1)OC[C@H](C)N(Cc1ccc(-c3ccccn3)cc1)C[C@@H](C)[C@H](OC)CN(C)C2=O,-37,25*,.,1,14,-20
C[C@@H]1CN([C@H](C)CO)C(=O)Cc2cc(N(C)C)ccc2O[C@H]1CN(C)Cc1ccc(-c2ccccc2)cc1,-14,12,.,36*,-7,-4
Clc1ccc(-c2csc(=Nc3cccnc3)n2CCCn2ccnc2)cc1Cl,.,-1,-3,47*,-39,.
CN1CCN(C(=O)C[C@H]2C[C@H]3c4cc(NC(=O)NC5CCCCC5)ccc4O[C@H]3[C@H](CO)O2)CC1,3,-2,.,0,17,-11
COc1ccc(-c2ccc([C@H]3[C@@H](C#N)N(C(=O)C4CC4)[C@@H]3CO)cc2)cc1,3,56*,.,-1,-50,-4
NC1=NC(=O)/C(=C/c2cccc(-c3ccc(S(N)(=O)=O)cc3)c2)S1,14,.,60*,-8,-6,0
CO[C@H]1CN(C)C(=O)c2ccc(NC(=O)c3ccccc3)cc2OC[C@@H](C)N(CC2CC2)C[C@H]1C,13,9,.,-2,-3,2
COc1ccc(OCC(=O)N2CCc3ccccc3C2)cc1,-4,4,-4,-2,-11,-4
CC(=O)CSc1nnc(C(F)(F)F)n1C,-6,-1,-3,33*,-5,.
C[C@H](CO)N1C[C@H](C)[C@H](CN(C)Cc2ccc(Cl)c(Cl)c2)OCCCC[C@H](C)Oc2ccc(NS(C)(=O)=O)cc2C1=O,-12,-8,.,5,15,.
CC(C)NC(=O)Nc1ccc2c(c1)CC(=O)N([C@@H](C)CO)C[C@H](C)[C@@H](CN(C)C)O2,11,19,.,-2,11,-7
CCn1nnc(NC(=O)c2sc3ccccc3c2Cl)n1,43*,.,-4,.,.,7
C[C@@H]1CN([C@H](C)CO)C(=O)Cc2cc(N(C)C)ccc2O[C@@H]1CN(C)Cc1ccc(-c2ccccc2)cc1,-11,2,.,44*,3,-6
O=S(=O)(c1ccc(-c2csc(Nc3ccc(F)cc3)n2)cc1)N1CCCC1,-2,1,-1,-1,-8,-2
C=C1[C@@H](O)[C@H](CC(C)C)N(Cc2ccccc2Br)S1(=O)=O,45*,13,-6,.,-9,5
O=C(C1CCOCC1)N1C[C@@H]2[C@H](c3ccccc31)[C@H](CO)N2C(=O)c1ccccc1,-7,89*,.,0,3,-1
SMILES,GSIS activator,DENV2 CPE rescue,dFosB activator,MLL AF4-AF9 inh,RAD52 anneal inh,RAD54 branch
O=C(c1cccc(F)c1)N1CC(=O)N2[C@H](C1)[C@H](c1ccc(-c3ccccc3)cc1)[C@@H]2CO,-10,.,.,.,.,.
C[C@@H]1CN([C@H](C)CO)C(=O)c2cc(NC(=O)CCC(F)(F)F)ccc2O[C@@H](C)CCCCO[C@H]1CN(C)Cc1ccc(Cl)c(Cl)c1,-10,71*,.,-3,8,0
Cc1cc(C(=O)Nc2cccc3c2O[C@H](CN(C)Cc2ccc(Oc4ccccc4)cc2)[C@@H](C)CN([C@@H](C)CO)C3=O)n(C)n1,-16,.,.,.,15,5
CCCCCc1cc(=O)oc2c(C(CCN3CCCC(C)C3)c3ccc(OC)cc3)c(OC)cc(OC)c12 (stereo not drawn),339*,3,11,8,16,6
Cn1cccc1/C=N/NC(=O)c1cc(-c2cccs2)nc2ccccc12,1,1,1,32*,-7,.
COc1ccc(S(=O)(=O)N2CC[C@H]3[C@H](CO)Nc4ccc(C#Cc5ccccc5OC)cc4[C@H]32)cc1,9,-8,.,1,3,.
CCCCCSc1nnc(N)s1,.,32*,-9,-1,-4,.
O=C(C[C@H]1CC[C@@H]2[C@H](COC[C@H](O)CN2CCc2ccccc2)O1)NCc1ccc(F)cc1,-17,?,.,0,5,-11
O=C1[C@@H]2Cc3c([nH]c4ccccc34)C(c3cccc(Br)c3)N2C(=O)CN1C1CCN(Cc2ccccc2)CC1 (stereo partly drawn),-5,-1,66*,5,-27,-7
Cc1ccccc1S(=O)(=O)N1CC(=O)N2[C@H](CO)[C@@H](c3ccc(C#CCN(C)C)cc3)[C@@H]2C1,1,34*,.,0,-9,.
COC(=O)c1ccc2c(c1)C(C)(C)C(/C=C/c1ccc(OC)c(OC)c1OC)=[N+]2C,.,.,18*,.,.,.
CCOC(=O)c1ccc2c(c1)sc(=NC(=O)c1ccco1)n2CCOC,65*,.,-4,.,.,-10
CN(C)C(=O)COC(=O)c1cccnc1Nc1ccccc1F,80*,-2,1,0,-11,.
COc1ccc2c3c(n(C)c2c1)[C@H](CO)NCC31CN(Cc2ccncc2)C1,-2,13,.,4,.,.
NC(=O)c1ccc(NC(=O)Cn2c(=O)n(-c3ccccc3)c(=O)c3oc4ccccc4c32)cc1,5,3,3,0,-9,.
CC(C)(C)c1ccc(OCC(=O)Nc2ccc(-c3nc4cccnc4o3)cc2)cc1,106*,.,-6,.,.,.
CC1(C(=O)NCc2ccccc2)Cc2c(-c3cccc(C(F)(F)F)c3)ccnc2O1 (stereo not drawn),-31,-1,.,2,0,8
CC(=O)N1[C@@H](CO)[C@@H](c2ccc(-c3ccc(C#N)cc3)cc2)C12CN(C(=O)C1CC1)C2,0,8,.,0,-16,.
C[C@@H]1CN([C@H](C)CO)C(=O)c2cc(NS(=O)(=O)c3cn(C)cn3)ccc2O[C@@H](C)CCCCO[C@H]1CN(C)S(=O)(=O)c1cccs1,20,28*,.,0,4,.
O=C1CN(Cc2ccc(F)cc2)C[C@@H]2[C@H](c3ccc(-c4cccnc4)cc3)[C@@H](CO)N12,3,0,.,-7,2,.
